This is a sample that favours compounds with a hit; in the whole collection about 17% have one here.
TDP1 cell noCPT = qHTS for Inhibitors of human tyrosyl-DNA phosphodiesterase 1 (TDP1): qHTS in cells in absence of CPT | Potency, µM (top dose mostly 46.2 µM), inactives show at the highest dose activity change, negative = growth inhibition, actives largely listed as inhibitors | hit rate 15% among 420,000 | DT40 Tdp1-/- hTDP1 cells, no CPT, ATP luminescence, 48 h; also: % is scaled to controls: 0 for no effect and ±100 for the full control effect; nearly all actives have a fitted effect of over 55% in size
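Camptothecin absent (DMSO only). Human TDP1-complemented DT40 knockout cells, 400 cells/well, 37 °C for minimum 48 hr; ATP measured via CellTiter-Glo, 30 min dark incubation, luminescence.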
HepG2 tox = HepG2 cytotoxicity, counter-screen for TGF-b inhibitors. HepG2 CAGA-GFP viability, ATP luminescence, 18 h. AID 588856. hit rate 0.76% among 410,000. Potency, µM (titrated, usually from 46.1 µM), for the others: at the highest dose activity change, negative = cytotoxicity, most hits filed as cytotoxic
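CellTiter-Glo luminescence gave cytotoxicity after 18 hours at 37 degrees C. The cells were HepG2 CAGA-GFP in 1% FBS DMEM, stimulated with 500 pg/mL TGF-beta after compound addition. %Activity was normalised to no-cell wells (complete cell-killing) and DMSO (no toxicity), and curves were fitted and classified.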
ATXN viability = reduces viability in counter-screen for ATXN expression inhibitors | AID 651635 | hit rate 0.49% among 400,000 | Potency, µM (highest dose often 56.7 µM), hits mostly cytotoxic | S2 cells (HEK-293 line with an ATXN2-luciferase reporter) viability, CellTiter-Fluor protease fluorescence, 24 h; also: nearly all actives have a fitted effect of over 40% in size
ATXN2 expr inh = ATXN2 expression inhibition; HEK-293 ATXN2-luciferase reporter, luminescence, 24 h; Potency, µM (doses to about 57 µM), for the others: at the top dose activity change, negative = inhibition, usual class: inhibitors; hit rate 0.72% among 360,000; also: % is scaled to controls: 0 for no effect and ±100 for the full control effect; nearly all actives have a fitted effect of over 55% in size
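ATXN2-luciferase reporter cells (luciferase flanked by upstream and downstream ATXN2 gene portions) were treated 24 h at 37 °C with compounds at up to 57 uM. SteadyGlo luminescence gave expression; GF-AFC fluorescence gave viability.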
TDP1 cell CPT = DT40-hTDP1 cell growth loss with CPT | chicken DT40 Tdp1-/-;hTDP1 cells + 20 nM CPT, ATP luminescence, 48 h | Potency, µM (highest dose often 46.2 µM), inactives show at the highest dose activity change, negative = growth inhibition, actives largely listed as inhibitors | hit rate 12% among 420,000 | AID 686979; also: % is scaled to controls: 0 for no effect and ±100 for the full control effect; nearly all actives have a fitted effect of over 55% in size
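Chicken DT40 Tdp1-/- cells stably complemented with human TDP1 were seeded at 400 cells/well in medium containing 20 nM camptothecin, exposed to pin-transferred compounds, and grown at 37 °C for at least 48 hr. Viability was read as ATP luminescence.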
TGFb inhibitor = inhibitors of TGF-b signaling; HepG2 CAGA-GFP TGF-b/SMAD3 reporter, GFP fluorescence, 18 h; TGF-beta stimulated, 500 pg/mL final; Potency, µM (top dose mostly 46.1 µM), for inactives: at the top dose activity, negative = inhibition, hits mostly inhibitors; hit rate 1.2% among 410,000; also: % is scaled to controls: 0 for no effect and ±100 for the full control effect; nearly all actives have a fitted effect of over 65% in size
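Read-out: total well GFP (ex488/em500-530) summed from mean per-cell fluorescence. Cells: HEPG2 CAGA-GFP, 1% FBS DMEM, 18 h at 37 degrees C with 500 pg/mL final TGF-beta. Unstimulated wells served as the full-inhibition control; stimulated DMSO wells = 0%.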
* = called active by the depositor; i = inactive; ? = inconclusive; · = not tested or not shown; ! = a repeat was not active; [ ] = dose if it differs, or a comment. Calls follow the shape of the dose curve; as a rule, active = well fitted curve in the direction sought with a large enough effect; inconclusive = small, poorly fitted or top-dose-only effect, or another doubt; inactive = no such curve, though single readings can be large; an effect the other way counts as inactive or inconclusive. Potency is read from the fitted curve at half-maximal effect.

SMILES | TDP1 cell noCPT | HepG2 tox | ATXN viability | ATXN2 expr inh | TDP1 cell CPT | TGFb inhibitor
COc1cc(NC(C)CCCN)c2nc(C)ccc2c1Oc1ccc(F)cc1 (stereo unspecified) | 10.3µM* | -103.9% | i | · | 25.9µM* | ?
Cc1cc(C)cc(NC(=O)CCc2nc3sc4c(c3c(=O)[nH]2)CCCC4)c1 | 10.3µM* | -85.1% | ? | 8.91µM* | 4.61µM* | ?
O=[N+]([O-])c1cc(C(F)(F)F)ccc1NCCc1ccccn1 | ? | -16.1% | i | · | -10.3% | -23.9%
O=C(c1cnn2c(C(F)(F)F)cc(-c3ccccc3)nc12)N1CCOCC1 | -18.3% | -15.8% | i | -1.4% | ? | 6.4%
Cc1sc2ccccc2[n+]1CCC(C)S(=O)(=O)[O-] (stereo unspecified) | -0.9% | -12.3% | i | -3.6% | -9.3% | 2.3%
O=S1(=O)NC(CC2=CCCCC2)C2CCCCC2O1 (stereo unspecified) | -25.2% | 8.9% | i | -3.2% | 7.31µM* | 3.6%
Nc1ccc(C(=O)O)cc1S(=O)(=O)O | 5.8µM* | 9.2% | i | -2.6% | ? | 0.0%
CCc1ccc(/C=C2\SC(=S)N(CCC(=O)N3CCN(C)CC3)C2=O)cc1 | ? | -2.5% | i | · | -21.0% | -28.9%
CCn1nc(-c2ccccc2)c(-c2ccccc2)c(C(=O)Nc2nc(C)c(C(=O)N(C)C)s2)c1=O | ? | -23.1% | · | · | ? | 0.0%
COC(=O)c1ccc(CN2C(=O)C3CCCCC3C2=O)o1 (stereo unspecified) | -3.6% | -0.9% | i | -7.6% | 0.0% | 1.5%
C=CCN1c2ccccc2[C@]23C[C@@H](C(=O)OC)N(C(=O)c4ccc(Br)cc4)C2=NC(C(=O)OC)=C(C(=O)OC)[C@H]13 | ? | -28.9% | ? | ? | ? | 20µM*
Cc1ccc(C2(c3noc(CN(C)CC4CCCCO4)n3)CCCC2)cc1 (stereo unspecified) | ? | 13.3% | i | · | ? | -17.8%
O=C1C=CC2=C3c4cc(O)c(O)cc4CC3(O)COC2=C1O (stereo unspecified) | ? | 16.0% | i | -6.5% | 16.4µM*! | -12.7%
CCOC(=O)C1(Cc2ccc(OC)cc2)CCN(C(=O)c2cc(C)on2)CC1 | ? | -15.0% | i | · | -26.2% | -3.3%
CC1CCN(S(=O)(=O)N2CCC(C(=O)NC(C)c3ccccc3)CC2)CC1 (stereo unspecified) | ? | -7.4% | i | · | 10.3µM* | -7.2%
CS(=O)(=O)N(Cc1ccccc1)c1ccc(C(=O)Nc2ccc(Cl)cc2)cc1 | 5.8µM* | -102.9% | 31.6µM* | ? | ? | ?
COc1ccc(CNC(=O)CSc2nc(-c3ccccc3)cc(-c3cccs3)c2C#N)cc1 | ? | -18.9% | i | ? | 14.6µM* | -5.3%
CCOC(=O)c1ccc(NS(=O)(=O)c2c(N)n(C)c(=O)n(C)c2=O)cc1 | ? | -35.5% | i | -18.9% | 16.4µM* | -22.9%
O=C(NC(=S)Nc1nc2ccccc2s1)c1cccs1 | 18.4µM* | -31.3% | i | 45.2% | 16.4µM* | -13.0%
NC(=O)COC(=O)CSc1cccc2cccc(Cl)c12 | ? | -3.8% | i | 10.1% | -8.2% | 6.5%
CCc1ccc(NC(=O)CSc2nc(-c3ccc(C)cc3)nc3c2Cc2c(CO)cnc(C)c2O3)cc1 | -8.0% | 2.4% | · | · | 4.5% | 23.5%
CCn1c(NCc2cc(Br)ccc2NS(=O)(=O)c2ccc(C)cc2)nc2ccccc21 | ? | -21.6% | i | 4.7% | ? | ?
CC[C@@]1(O)C[C@H](O[C@H]2C[C@H](N(C)C)[C@H](O[C@H]3C[C@H](O)[C@H](O[C@H]4CCC(=O)[C@H](C)O4)[C@H](C)O3)[C@H](C)O2)c2c(cc3c(c2O)C(=O)c2c(O)cccc2C3=O)[C@H]1C(=O)OC | 0.237µM* | · | · | · | 0.211µM* | ·
Cc1cc(/C=C2/SC(=S)N(c3ccc([N+](=O)[O-])cc3)C2=O)c(C)n1-c1cccnc1 | 1.03µM* | -18.4% | ? | ? | 1.64µM* | -11.7%
Cc1cc2nc(C3CCCCC3)c(Cc3cccc(F)c3)n2c(C)c1Br | ? | -38.8% | i | 2.7% | 16.4µM* | -8.1%
SMILES | TDP1 cell noCPT | HepG2 tox | ATXN viability | ATXN2 expr inh | TDP1 cell CPT | TGFb inhibitor
COc1cc(C(=O)Nc2cccc(OCc3cc(=O)n4c(C)csc4n3)c2)cc(OC)c1OC | 14.6µM* | -9.3% | i | 11.5% | 20.6µM* | -21.1%
Cc1ccc(CNC(=O)C23CN(Cc4ccccc4)CC2C(c2ccc([N+](=O)[O-])cc2)=NO3)cc1 (stereo unspecified) | ? | -24.7% | i | 3.9% | ? | 1.5%
CC(=O)Nc1ccc(NC(=O)C(Cc2ccccc2)NC(=O)C2CCCCC2)cc1 (stereo unspecified) | -3.0% | 6.1% | i | 4.7% | -10.3% | -4.4%
CCC(=O)N[C@@H]1c2ccccc2C2(CCN(Cc3cnc(N(C)C)s3)CC2)[C@H]1OC | -3.3% | · | i | · | 35.5%[9.04 µM] | ·
Cc1ccc2nc3c(c(N)c2c1)CCN3C | ? | -26.5% | i | -23.1% | ? | -3.6%
CCOC(=O)C1(Cc2ccc(OC)cc2)CCN(C(=O)c2sc(C)nc2C)CC1 | 23.1µM* | -2.0% | i | · | 25.9µM* | -13.2%
COc1ccc(C(=O)Nc2ccc(NC(=O)c3cccs3)cc2)cc1Cl | 18.4µM* | 2.1% | ? | · | 14.6µM* | 0.3%
CCOC(=O)N1CCC(NC(=O)c2ccc3c(c2)N(CC)CCS3)CC1 | ? | -24.9% | i | -17.5% | 20.6µM* | -4.4%
CCCCCCCCN1C(=O)[C@H](CC(=O)NCc2cccc(C(F)(F)F)c2)C[C@@]2(C(=O)OCC)CCCC=C12 | ? | · | ? | -8.4% | ? | ·
O=C(C1CCCN(c2ncnc3c2nc2n3CCCCC2)C1)N1CCN(c2cccc(Cl)c2)CC1 (stereo unspecified) | 18.4µM* | -38.1% | 14.1µM* | · | 23.1µM* | 11.2µM*
CCSc1ccccc1C(=O)Nc1ccc([N+](=O)[O-])cc1OC | 20.6µM* | -21.7% | i | -27.6% | ? | -8.4%
COc1ccccc1OCC(=O)Nc1nc2c(s1)CCCC2 | ? | -14.2% | i | · | ? | -3.3%
Cc1oc(-c2ccccc2Cl)nc1CS(=O)CC(=O)NCc1ccc(Cl)cc1 (stereo unspecified) | ? | -18.0% | i | -2.7% | 0.8% | 8.91µM*

Source: PubChem BioAssay
